Experiment [1] in a line: NCI Yeast Anticancer Drug Screen. Data for the rad50 strain (AID 155).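 Further: 0% = growth of vehicle-only cultures of the same strain.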 The note with it: S. cerevisiae rad50 strain growth inhibition, stronger effect = higher value. The essentials:
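Yeast carrying a defined DNA repair defect were exposed to test compounds, and growth was compared with vehicle-treated controls to give percent inhibition.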

Experiment [2] is described as follows: NCI Yeast Anticancer Drug Screen. Data for the mec2-1 strain (AID 157). The following applies: S. cerevisiae mec2-1 strain, stronger effect = higher value. The essentials:
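Yeast mec2-1 mutant treated with compound. Readout: growth inhibition vs vehicle controls.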

Experiment [3] can be described thus: NCI Yeast Anticancer Drug Screen. Data for the sgs1 mgt1 strain (AID 161).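 Further: 0% = growth of cultures given vehicle only.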 The following applies: S. cerevisiae sgs1 mgt1 strain, stronger effect = higher value. A digest of the protocol: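 Mutant yeast exposed to compound; growth scored against vehicle-only wells.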
Experiment [4] is described as follows: NCI Yeast Anticancer Drug Screen. Data for the cln2 rad14 strain (AID 165).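 Further: 0% = growth equal to vehicle treated cultures.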 The note with it: S. cerevisiae cln2 rad14 strain, stronger effect = higher value. The essentials:
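cln2 rad14 yeast strain; compound exposure; growth inhibition read vs vehicle controls.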

Experiment [5] can be described thus: NCI Yeast Anticancer Drug Screen. Data for the bub3 strain (AID 167). The note with it: S. cerevisiae bub3 mutant strain, stronger effect = higher value. The essentials: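 Compounds were applied to a genetically altered yeast strain carrying a cell-cycle control defect. Growth inhibition was scored against vehicle-treated controls.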
Experiment [6] is described as follows: NCI Yeast Anticancer Drug Screen. Data for the mlh1 rad18 strain (AID 175). The note with it: S. cerevisiae mlh1 rad18 strain growth inhibition, stronger effect = higher value. A digest of the protocol: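 Yeast w/ defined DNA-repair lesions; compound exposure; growth vs vehicle controls → % inhibition.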
The mark [7] stands for this setting: at 5.0 µM (retest, dose inferred, filed as 0.5).
Setting [8] is: at 50.0 µM (retest, dose inferred, filed as 5.0).

This is part of a sample that, as a whole, favours compounds with a hit. Of some 79,000 tested, about 15% had one in any assay. A number with no mark means an inactive call. Activity calls are given as the source filed them. No stated cut-off is given here; in the data, active means growth inhibition above about 70%; inactive means the rest.

As for `COc1cc(OC(C)C)cc2c1C(=O)C(C(O)(O)C(F)(F)F)=CC2=O`, the growth inhibition was 0% in experiment [1] (setting [7]); 84% (active) in experiment [1] (setting [8]); 72.4% (active) in experiment [1] (at 50.0 µM); 11% in experiment [2] (setting [7]); 81% (active) in experiment [2] (setting [8]); 85.5% (active) in experiment [2] (at 50.0 µM). Besides, the growth inhibition in experiment [3] (setting [7]) is 2%; in experiment [3] (setting [8]) it was 78% (active); in experiment [3] (at 50.0 µM), 47.7%; in experiment [4] (setting [7]), 5%; in experiment [4] (setting [8]) it was 85% (active); in experiment [4] (at 50.0 µM), 81.2% (active). The growth inhibition in experiment [5] (setting [7]) is 6%; in experiment [5] (setting [8]) it was 88% (active); in experiment [5] (at 50.0 µM), 82.9% (active); in experiment [6] (setting [7]), -8%; in experiment [6] (setting [8]), 77% (active); in experiment [6] (at 50.0 µM), 92.8% (active).

Consider `Cc1[nH]nc(C(=O)N/N=C/c2cccs2)c1N=NN(C)C`, for which the growth inhibition in experiment [1] (setting [7]) is 73% (active); in experiment [1] (setting [8]), 96% (active); in experiment [1] (at 50.0 µM), 97.2% (active); in experiment [2] (setting [7]) it was 15%; in experiment [2] (setting [8]) it was 98% (active); in experiment [2] (at 50.0 µM) it was 82.9% (active). Besides, the growth inhibition in experiment [3] (setting [7]) was 19%; in experiment [3] (setting [8]), 73% (active); in experiment [3] (at 50.0 µM), 97% (active); in experiment [4] (setting [7]), -3%; in experiment [4] (setting [8]) it was 96% (active); in experiment [4] (at 50.0 µM) it was 99.3% (active). Further, the growth inhibition in experiment [5] (setting [7]) was -1%; in experiment [5] (setting [8]), 95% (active); in experiment [5] (at 50.0 µM) it was 87.6% (active); in experiment [6] (setting [7]) it was 80% (active); in experiment [6] (setting [8]), 98% (active); in experiment [6] (at 50.0 µM), 99% (active).

As to `O=C(CN(Cc1ccccc1)Cc1ccccc1)N1CCc2c([nH]c3ccccc23)C1c1cccnc1` (stereo not given), the growth inhibition is 29% in experiment [1] (setting [7]); 29% in experiment [1] (setting [8]); 86.8% (active) in experiment [1] (at 50.0 µM); 27% in experiment [2] (setting [7]); 27% in experiment [2] (setting [8]); 86.5% (active) in experiment [2] (at 50.0 µM). The growth inhibition is 8% in experiment [3] (setting [7]); 8% in experiment [3] (setting [8]); 84.1% (active) in experiment [3] (at 50.0 µM); 19% in experiment [4] (setting [7]); 19% in experiment [4] (setting [8]); 88.3% (active) in experiment [4] (at 50.0 µM). Moreover, the growth inhibition in experiment [5] (setting [7]) was 11%; in experiment [5] (setting [8]), 11%; in experiment [5] (at 50.0 µM) it was 87.5% (active); in experiment [6] (setting [7]), 32%; in experiment [6] (setting [8]), 32%; in experiment [6] (at 50.0 µM), 85% (active).

As for `Cn1c(=O)c2c3oc(=O)cc(O)c3c(=O)n3c4ccccc4n(c1=O)c23`, the growth inhibition was 38% in experiment [1] (setting [7]); 83% (active) in experiment [1] (setting [8]); 74.8% (active) in experiment [1] (at 50.0 µM); 29% in experiment [2] (setting [7]); 69% in experiment [2] (setting [8]); 19.9% in experiment [2] (at 50.0 µM). The growth inhibition in experiment [3] (setting [7]) was 35%; in experiment [3] (setting [8]), 86% (active); in experiment [3] (at 50.0 µM) it was 45%; in experiment [4] (setting [7]), 34%; in experiment [4] (setting [8]), 45%; in experiment [4] (at 50.0 µM), 42.5%. Besides, the growth inhibition in experiment [5] (setting [7]) was 31%; in experiment [5] (setting [8]) it was 75% (active); in experiment [5] (at 50.0 µM) it was 42.3%; in experiment [6] (setting [7]), 53%; in experiment [6] (setting [8]), 92% (active); in experiment [6] (at 50.0 µM), 42.1%.

With `CC(C)C(O)C(C)C`, the growth inhibition in experiment [1] (setting [7]) was 5%; in experiment [1] (setting [8]) it was 1%; in experiment [1] (at 50.0 µM), 83% (active); in experiment [2] (setting [7]) it was 0%; in experiment [2] (setting [8]), -3%; in experiment [2] (at 50.0 µM) it was -2.45%. Also, the growth inhibition in experiment [3] (setting [7]) was -1%; in experiment [3] (setting [8]) it was 0%; in experiment [3] (at 50.0 µM), 4.95%; in experiment [4] (setting [7]), 4%; in experiment [4] (setting [8]), -1%; in experiment [4] (at 50.0 µM), 17.1%. Besides, the growth inhibition in experiment [5] (setting [7]) is 1%; in experiment [5] (setting [8]), -7%; in experiment [5] (at 50.0 µM) it was 13.7%; in experiment [6] (setting [7]), 4%; in experiment [6] (setting [8]), 2%; in experiment [6] (at 50.0 µM), 49.5%.

In the case of `CCOP(=O)(OCC)C(=C1C=C(C(C)(C)C)C(=O)C(C(C)(C)C)=C1)P(=O)(OCC)OCC`, the growth inhibition in experiment [1] (setting [7]) was 2%; in experiment [1] (setting [8]) it was 97% (active); in experiment [1] (at 50.0 µM), 98.2% (active); in experiment [2] (setting [7]), -15%; in experiment [2] (setting [8]), 99% (active); in experiment [2] (at 50.0 µM), 96.8% (active). Further, the growth inhibition is 0% in experiment [3] (setting [7]); 89% (active) in experiment [3] (setting [8]); 98.8% (active) in experiment [3] (at 50.0 µM); -4% in experiment [4] (setting [7]); 99% (active) in experiment [4] (setting [8]); 97.2% (active) in experiment [4] (at 50.0 µM). Besides, the growth inhibition in experiment [5] (setting [7]) was 5%; in experiment [5] (setting [8]) it was 99% (active); in experiment [5] (at 50.0 µM), 97.2% (active); in experiment [6] (setting [7]), -12%; in experiment [6] (setting [8]), 98% (active); in experiment [6] (at 50.0 µM) it was 96.8% (active).

On to `COc1ccc2nc3c([N+](=O)[O-])ccc(NCCCN(C)C)c3c(N)c2c1`, for which the growth inhibition in experiment [1] (setting [7]) is 6%; in experiment [1] (setting [8]), 86% (active); in experiment [1] (at 50.0 µM), 90.3% (active); in experiment [2] (setting [7]), 9%; in experiment [2] (setting [8]), 70% (active); in experiment [2] (at 50.0 µM), 85.7% (active). The growth inhibition is 24% in experiment [3] (setting [7]); 75% (active) in experiment [3] (setting [8]); 92.5% (active) in experiment [3] (at 50.0 µM); 16% in experiment [4] (setting [7]); 50% in experiment [4] (setting [8]); 34.5% in experiment [4] (at 50.0 µM). Besides, the growth inhibition was -22% in experiment [5] (setting [7]); 85% (active) in experiment [5] (setting [8]); 44.5% in experiment [5] (at 50.0 µM); -14% in experiment [6] (setting [7]); 95% (active) in experiment [6] (setting [8]); 88.6% (active) in experiment [6] (at 50.0 µM).

Regarding `Cc1nc(N)sc1N=Nc1ccccc1Br`, the growth inhibition in experiment [1] (setting [7]) is -20%; in experiment [1] (setting [8]), 89% (active); in experiment [1] (at 50.0 µM), 88% (active); in experiment [2] (setting [7]) it was -11%; in experiment [2] (setting [8]), 97% (active); in experiment [2] (at 50.0 µM), 94.2% (active). The growth inhibition in experiment [3] (setting [7]) is 0%; in experiment [3] (setting [8]), 93% (active); in experiment [3] (at 50.0 µM) it was 92.1% (active); in experiment [4] (setting [7]), -5%; in experiment [4] (setting [8]) it was 62%; in experiment [4] (at 50.0 µM), 91.3% (active). The growth inhibition was -1% in experiment [5] (setting [7]); 91% (active) in experiment [5] (setting [8]); 95.8% (active) in experiment [5] (at 50.0 µM); 34% in experiment [6] (setting [7]); 96% (active) in experiment [6] (setting [8]); 95.8% (active) in experiment [6] (at 50.0 µM).

On to `CCCCN=C(c1ccc(O)cc1)c1ccc(OC)cc1O`, for which the growth inhibition is -4% in experiment [1] (setting [7]); 20% in experiment [1] (setting [8]); 42.7% in experiment [1] (at 50.0 µM); -1% in experiment [2] (setting [7]); 15% in experiment [2] (setting [8]); 18.6% in experiment [2] (at 50.0 µM). Also, the growth inhibition in experiment [3] (setting [7]) was -2%; in experiment [3] (setting [8]), 37%; in experiment [3] (at 50.0 µM) it was 64.1%; in experiment [4] (setting [7]) it was -3%; in experiment [4] (setting [8]), 20%; in experiment [4] (at 50.0 µM), 26.6%. For the same compound, the growth inhibition in experiment [5] (setting [7]) was -5%; in experiment [5] (setting [8]), 42%; in experiment [5] (at 50.0 µM), 58%; in experiment [6] (setting [7]), -4%; in experiment [6] (setting [8]), 22%; in experiment [6] (at 50.0 µM) it was 36%.

For `N#Cc1cccc2c1Sc1ccccc1N2`, the growth inhibition in experiment [1] (setting [7]) was 22%; in experiment [1] (setting [8]), 31%; in experiment [1] (at 50.0 µM) it was 88.6% (active); in experiment [2] (setting [7]), 6%; in experiment [2] (setting [8]) it was -9%; in experiment [2] (at 50.0 µM), 92.8% (active). Also, the growth inhibition is 1% in experiment [3] (setting [7]); 6% in experiment [3] (setting [8]); 89.2% (active) in experiment [3] (at 50.0 µM); -5% in experiment [4] (setting [7]); -6% in experiment [4] (setting [8]); 90.1% (active) in experiment [4] (at 50.0 µM). In addition, the growth inhibition was -26% in experiment [5] (setting [7]); 6% in experiment [5] (setting [8]); 91.3% (active) in experiment [5] (at 50.0 µM); -7% in experiment [6] (setting [7]); 7% in experiment [6] (setting [8]); 60.5% in experiment [6] (at 50.0 µM).

The values above are taken from PubChem BioAssay (NCI).
